Some of the results follow. Active and inactive are the calls of the source.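 How the source made its calls: active means mean activation at 20 µM of at least 40%; inactive means the rest.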
These compounds were tested against Neurotensin receptor type 1 (Homo sapiens) (UniProt P30989) (assay: NTR1 agonists, single-dose retest, confirmation, imaging, U2OS cells, beta-arrestin-GFP, single concentration (AID 504550;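 further: 0% = DMSO without peptide and 100% = 100 nM NTR1 peptide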)). Conditions: NTR1-U2OS beta-arrestin-GFP translocation imaging; at 20 µM; stronger effect = higher value.
Neurotensin receptor type 1 (Homo sapiens), sequence (P30989 whole entry, looked up): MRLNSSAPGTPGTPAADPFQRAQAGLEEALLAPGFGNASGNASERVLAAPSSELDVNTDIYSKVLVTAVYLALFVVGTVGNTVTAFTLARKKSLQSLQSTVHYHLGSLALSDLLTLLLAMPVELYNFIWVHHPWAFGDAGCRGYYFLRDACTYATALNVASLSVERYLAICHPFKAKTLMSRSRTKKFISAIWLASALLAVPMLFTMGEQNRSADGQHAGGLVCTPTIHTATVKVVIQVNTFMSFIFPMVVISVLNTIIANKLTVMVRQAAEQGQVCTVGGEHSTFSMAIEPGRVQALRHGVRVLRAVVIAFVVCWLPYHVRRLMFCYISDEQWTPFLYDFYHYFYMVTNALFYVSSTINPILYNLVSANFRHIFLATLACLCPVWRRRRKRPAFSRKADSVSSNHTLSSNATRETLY

Row | SMILES | activation
1 | O=C(/C=C/c1ccc(Cl)c([N+](=O)[O-])c1)c1cccnc1 | 49.5% (active)
2 | O=C(/C(=C/c1cccc(Cl)c1)c1nc2ccccc2[nH]1)c1ccccc1 | 62.5% (active)
3 | Cc1cccc(-n2c(SCC(N)=O)nc3c(c2=O)C2(CCCCC2)Cc2ccccc2-3)c1 | 22.7% (inactive)
4 | CC(C)Cn1c(N)c(C(=O)NCc2cccs2)c2nc3ccccc3nc21 | 21% (inactive)
5 | CN1/C(=C\C(=O)c2oc3ccccc3c2N)C(C)(C)c2ccccc21 | 15% (inactive)
6 | CCCCNc1c(-c2cccc(Sc3ccc(OC)cc3)c2)nc2ccccn12 | 68.2% (active)
7 | O=C(N/N=C/c1c(Cl)[nH]c2ccccc12)c1sc2ccccc2c1Cl | 21.7% (inactive)
8 | Cc1ccc(NC(=O)COc2coc(CN3CCc4ccccc4C3)cc2=O)cc1Cl | -2.38% (inactive)
9 | CC(C)(C)OC(=O)N1CCC(NC(=O)c2[nH]cnc2C(=O)N[C@@H](Cc2ccccc2)C(=O)OCc2ccccc2)CC1 | 51.5% (active)
10 | CC(C)c1ccccc1OCC(O)CN(CC(O)COc1cccc2ccccc12)C(C)C (stereo not given) | 15.3% (inactive)
11 | O=C(N/N=C/c1ccc(OC(=O)c2ccccc2Cl)cc1)c1ccc(O)cc1 | 50.1% (active)
12 | Cc1cccc(-c2nc(Nc3ccc(O)cc3)c3ccccc3n2)c1 | 31.3% (inactive)
13 | CCOC(=O)CSC1=C(C#N)C(c2ccco2)C(C(=O)OCc2ccccc2)=C(C)N1 (stereo not given) | 7.17% (inactive)
14 | CCCCCCCCCCOC(=O)Cn1c(COc2cccc(OC)c2)[n+](C)c2ccccc21 | 71.8% (active)
15 | COc1cccc(/C=N/Nc2cc(C)nc(-c3ccccc3O)n2)c1O | 36.7% (inactive)
16 | O=c1oc2ccccc2cc1-c1csc(Nc2ccc(O)cc2)n1 | 10.5% (inactive)
17 | COc1ccc(C(C[N+](=O)[O-])n2nc(C)cc2C)cc1 (stereo not given) | 52.4% (active)
18 | Nc1nc(Nc2ccccc2F)nc(NC2CCCCC2)c1[N+](=O)[O-] | 13.2% (inactive)
19 | OC(CN=c1sc2ccccc2n1CC(O)COc1ccccc1)COc1ccccc1 (stereo not given) | 18.2% (inactive)
20 | CC(C)Oc1c(Br)cc(Br)cc1/C=N/NC(N)=S | 26.4% (inactive)

Source: PubChem BioAssay AID504550 (Sanford-Burnham Center for Chemical Genomics, 2011)
